Among all 320,000 compounds or so, about 22,000 (6.9%) were called active. Entries that show only a call come without a potency. Roughly 27% stayed inconclusive and do not appear here. Calls follow the shape of the dose curve; as a rule, active = well fitted inhibition curve with a large enough effect; inconclusive = small, poorly fitted or top-dose-only effect, or another doubt; inactive = no such curve, though single readings can be large or run the other way. For the sample, actives were picked, then their nearest neighbours and some compounds at random.
assay: Primary qHTS for delayed death inhibitors of the malarial parasite plastid, 96 hour incubation; conditions: P. falciparum luciferase reporter growth; series mostly up to 28.7 µM
Summary of the method: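 Two-generation exposure (96 h) targets delayed-death phenotype. Reporter parasites carrying integrated firefly luciferase, in red cells at 2% hematocrit and 0.05% parasitemia final, kept at 37 C, 5% CO2; luminescence loss indicates inhibition.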
Potency is read from the fitted curve at half-maximal effect.

Structure (SMILES) | Potency | activity change, negative = inhibition
COc1ccc(C(=O)NCC(c2ccco2)N2CCc3ccccc32)cc1OC (centres undefined) | inactive | 
CCc1ccc(NC(=O)CS(=O)CC(=O)N2CCN(c3ccccc3F)CC2)cc1 (centres undefined) | inactive | 
COc1ccc(C(=O)NCCn2nc(C)cc2C)cc1OC1CCN(C(C)=O)CC1 | inactive | 
CN(C)S(=O)(=O)c1cccc(NC(=O)Cc2ccsc2)c1 | inactive | 
CCCCc1nc(NCc2ccccc2)c(C#N)c2c1CCCC2 | 5.22 µM (active) | 
O=C(C1CCCO1)N1CCN(S(=O)(=O)c2ccc(Br)cc2)CC1 (centres undefined) | inactive | 
Cc1cccc(C2C3=C(CCCC3=O)N=C3c4ccccc4C(=O)C32)c1 (centres undefined) | inactive | 
C/C(=N\NC(=O)Cc1ccc(Br)cc1)c1cccnc1 | inactive | 
O=C(COc1cccc(Cl)c1)NCc1ccccc1 | inactive | 
O=S(=O)(c1ccccc1)c1nc(-c2ccccc2)oc1NCCCN1CCOCC1 | inactive | 
CC(C)=N/N=C1/NC(=O)C(Cc2ccccc2)S1 (centres undefined) | inactive | 
O=[N+]([O-])c1ccc2c(c1)C(O)n1nc(-c3ccccc3)nc1S2 (centres undefined) | inactive | 
CCSCc1nc(N)nc(NCCc2ccccc2)n1 | inactive | 
COc1cc(OC)cc(-c2c(-c3cccs3)c3cc(-c4ccc(OC)cc4F)ccc3n2C)c1 | 5.86 µM (active) | 
CCCc1ccc(-c2csc(NC(=O)Cc3cccs3)n2)cc1 | 11.7 µM (active) | 
COCCN(C(=O)CSCc1ccc(C)cc1)c1c(N)n(CC(C)C)c(=O)[nH]c1=O | inactive | 
CS(=O)(=O)Nc1cccc(C2=NN(C(=O)c3cccc(F)c3)C(c3cccs3)C2)c1 (centres undefined) | inactive | 
Cc1ccc(S(=O)(=O)N[C@@H](Cc2ccccc2)C(=O)N2CCC(C(=O)N[C@H](C(=O)O)C(C)O)CC2)cc1 (some centres undefined) | inactive | 
COc1ccccc1CNC(=O)CCCn1c(=O)c2ccccc2n(CC(=O)NC2CCCC2)c1=O | 4.65 µM (active) | 
O=C(O)c1ccc(OCC2CCCO2)cc1 (centres undefined) | inactive | 
CCOc1cc2[nH]c(=S)n(Cc3ccc(C(=O)N4CCN(C)CC4)cc3)c(=O)c2cc1OCC | inactive | 
c1n[nH]c(NCc2ccc3c(c2)OCO3)n1 |  | 2.18% [at 5.75 µM] (inactive)
COc1ccccc1C1CCN(C(=S)Nc2ccc(Br)cc2)CC1 | inactive | 
CCNC(=O)c1cnn(-c2ccccc2)c1-c1ccccc1 | inactive | 
CC(=O)c1ccc(N2CCN(C(=O)CCNC(=O)Cn3ccc4ccccc4c3=O)CC2)cc1 | inactive | 
CC[C@]1([C@H]2O[C@@H]([C@@H]3O[C@](O)(CO)[C@@H](C)C[C@H]3C)C[C@H]2C)CC[C@@H]([C@]2(C)CC[C@@]3(C[C@@H](O)[C@@H](C)[C@@H]([C@H](C)[C@H](OC)[C@H](C)C(=O)O)O3)O2)O1 | 0.019 µM (active) | 

Structure (SMILES) | Potency | activity change, negative = inhibition
Cn1ccc(=Nc2ccc(NC(=O)c3ccc(N=c4ccn(C)c5ccc([N+](=O)[O-])cc45)cc3)cc2)cc1 | 0.165 µM (active) | 
CCN1CCN(C(c2cccnc2)c2cc(Cl)c3cccnc3c2O)CC1 (centres undefined) | 10.4 µM (active) | 
C#CCOCCOCCOCCNc1nc(N2CCN(C(=O)CCCCCCCCCCNC(=O)[C@H]([C@@H](C)CC)n3cc(CCCCN=C(N)N)nn3)CC2)nc(N2CCN(C(=O)CCCCCCCCCCNC(=O)[C@H](CO)n3cc(CCCSC)nn3)CC2)n1 | 0.37 µM (active) | 
COc1ccc2ccn(C)c2c1 | inactive | 
CSc1ncccc1C(=O)Nc1ccc2c(c1)OCO2 | inactive | 
Cc1ccc(OCCCC(=O)Nc2ccc3c(c2)OCCO3)cc1 | inactive | 
CC(=O)Nc1ccc(/C=C/C(=O)c2ccccc2)cc1 | inactive | 
COc1cccc(CNC(=O)c2cccnc2Sc2ccc(Cl)cc2)c1 | inactive | 
Nc1ccn(C2CC(O)C(CO)O2)c(=O)n1 (centres undefined) | inactive | 
CSc1ccccc1NC(=O)c1ccc2c(c1)CCN2S(C)(=O)=O | inactive | 
CCN(CC)CCNC(=O)C1c2ccccc2C(=O)N(C)C1c1cn(C)c2ccccc12 (centres undefined) | 2.94 µM (active) | 
Cc1ccc(NC(=O)CSc2nnc(COc3ccccc3C)o2)cc1 | inactive | 
Cc1cc(NC(=O)c2ccccc2C)no1 | inactive | 
CCOc1cc(/C=C2\C(=N)N3N=C(C)SC3=NC2=O)ccc1OCCOc1ccccc1 | inactive | 
CCc1ccc(N(CC(=O)NCc2cccnc2)S(=O)(=O)c2ccccc2)cc1 | inactive | 
O=C(Nc1cccc(-c2cccc(Cl)c2)c1)C1CCN(C2CCC2)CC1 | 10.4 µM (active) | 
O=C(CSc1ccc(-c2ccc(Br)cc2)nn1)NCC1CCCO1 (centres undefined) | inactive | 
Cc1ccc2[nH]c(=O)c(CN(CCCN(C)C)C(=O)Nc3cccc(Cl)c3)cc2c1 | 2.94 µM (active) | 
CCOc1ccccc1N1C(=O)CC(Sc2nccc(C)n2)C1=O (centres undefined) | inactive | 
COc1ccc(C(=O)Nc2ccccc2C(=O)NCc2ccco2)cc1 | inactive | 
CCOc1ccccc1NC(=O)COc1ccc(S(=O)(=O)N2CCCC2)cc1 | 8.28 µM (active) | 
Cc1cc(NC(=O)CSc2nc(=O)cc(N)n2-c2ccc(F)cc2)no1 | inactive | 
Cn1c(=O)c2c(nc(N3CCCCCC3)n2CC(O)COc2ccc(Cl)cc2)n(C)c1=O (centres undefined) | inactive | 
O=C(COC(=O)c1cc(=O)[nH]c2ccccc12)NCc1cccc(Cl)c1 | inactive | 
COCCNC(=S)N/N=C/c1c(C)[nH]c2ccccc12 | inactive | 
Cc1nc2nc(SCC(=O)NCc3ccco3)nn2c(C)c1Cc1ccccc1 | 10.4 µM (active) | 

Structure (SMILES) | Potency | activity change, negative = inhibition
O=C(C1CCCN(S(=O)(=O)c2ccc([N+](=O)[O-])cc2)C1)N1CCCCC1 (centres undefined) | inactive | 
O=C(NCC(c1ccco1)N1CCc2ccccc2C1)c1ccccc1Cl (centres undefined) | inactive | 
COc1ccc(CS(=O)/C(Cl)=C(/Cl)C(=O)Nc2ccc(OC)nc2)cc1 (centres undefined) | 2.94 µM (active) | 
COc1ccc(OCc2cc(C(=O)N3CCCC3)no2)c2ccccc12 | inactive | 
COc1ccc(CSc2nnnn2-c2ccc(C(=O)O)cc2)cc1 | inactive | 
CC(=O)Nc1ccc(S(=O)(=O)NC2Cc3ccccc3C2)cc1 | inactive | 
Cc1ccc(S(=O)(=O)c2c(N)n(C)c3nc4ccccc4nc23)cc1 | 0.928 µM (active) | 
CCN(CCO)C(=S)Nc1cc(C(=O)OC)ccc1C(=O)OC | inactive | 
CCOC(=O)c1c(CC(C)C)csc1/N=C/C1=C(O)CCCC1=O | inactive | 
COc1ccccc1NC(=O)CN1CCN(S(=O)(=O)c2ccc(Br)cc2)CC1 | inactive | 
CC(C)CC(O)C1CCN(C(=O)CCc2nnc(-c3ccc4c(c3)OCO4)o2)CC1 (centres undefined) | inactive | 
COCC1CCN(C(=O)c2ccc3oc(Cc4ccccc4)nc3c2)C1 (centres undefined) | inactive | 
CNc1nc(SC)nc(N(C#N)CC(=O)OC)n1 | 8.28 µM (active) | 
CCOC(=O)c1c(NC(=O)CSc2nnc(CNc3ccc(C)cc3C)o2)sc(C)c1C | 8.28 µM (active) | 
CSc1ccccc1NC(=O)c1cnc2sc(C)cn2c1=O | inactive | 
COc1ccc(/C=C/C(=O)c2cc(Br)ccc(=O)c2O)cc1 | 10.4 µM (active) | 
N#Cc1cccc(CN2CCC(=O)N(CCO)CC2)c1 | inactive | 
CC1CC(C)(C)CC2(C1)NC(=O)N(CC(=O)Nc1nccs1)C2=O (centres undefined) | inactive | 
Cc1ccccc1NCC(=O)N/N=C\c1ccc([N+](=O)[O-])s1 | inactive | 
COC(=O)c1ccc(NC(=O)CSc2nc(N)c(NC(=O)c3ccc(Br)o3)c(=O)[nH]2)cc1 | inactive | 
CCOc1ccc(OCC(=O)OC(C)C(=O)NC2CCCCC2C)cc1 (centres undefined) | inactive | 
CCCCN(C(=O)c1ccc(S(=O)(=O)N2CCOCC2)cc1)C1CCS(=O)(=O)C1 (centres undefined) | inactive | 
CC(C)C(=O)NCC(c1cccs1)S(=O)(=O)c1ccc(F)cc1 (centres undefined) | inactive | 
CC(=O)c1ccc(OCC(O)CN2CCN(S(=O)(=O)c3cccc(Br)c3)CC2)cc1 (centres undefined) | inactive | 
O=C(CNC(=O)[C@@H]1Cc2ccccc2CN1)NC1CCCCC1 | inactive | 
NC(=O)N1CCCC1C(=O)Nc1ccc(Cl)c(Cl)c1 (centres undefined) | inactive | 

Structure (SMILES) | Potency | activity change, negative = inhibition
CC[N+](C)(CC)CCC[n+]1c(-c2ccccc2)c2cc(N)ccc2c2ccc(N)cc21 | 0.233 µM (active) | 
COc1ccccc1C(=O)NCc1nnc(SC(C)C(=O)Nc2nccs2)n1C (centres undefined) | inactive | 
O=C(Nc1cccnc1Cl)c1cc(-c2ccccc2O)on1 | inactive | 
CCN(CC)S(=O)(=O)c1ccc(N2CCOCC2)c(NC(=O)C(C)Oc2ccc(F)cc2)c1 (centres undefined) | 14.7 µM (active) | 
O=C(C(=O)N1CCc2ccccc2C1)N1CCc2ccccc2C1 | inactive | 
Cc1ccccc1NC(=O)NCC1CCN(Cc2cccc(Cl)c2)CC1 | inactive | 
CC(C)C(=O)N1CC(=O)Nc2ccc(F)cc2C1c1ccc(F)cc1 (centres undefined) | inactive | 
O=C(OCC(=O)N1CCOCC1)c1ccc(N2CCOCC2)c([N+](=O)[O-])c1 | inactive | 
O=C(NCc1ccccc1Cl)C1CCN(c2ncnc3c2nc2n3CCCCC2)CC1 | inactive | 
Cn1nccc1/C=N\NC(=O)c1ccc(Cl)cc1 | inactive | 
CCOC(=O)c1ccccc1NC(=O)COC(=O)C(Cc1c[nH]c2ccccc12)NC(C)=O (centres undefined) | inactive | 
O=S(=O)(Oc1ccccc1C(=S)N1CCOCC1)c1ccc(Cl)cc1 | inactive | 
COc1ccc(/C(C)=N\NC(=O)c2ccc(-c3ccccc3)cc2)c(F)c1 | 10.4 µM (active) | 
Cc1ccc(S(=O)(=O)NCC(=O)N(CC(=O)NCC2CCCO2)c2cccc(F)c2)cc1 (centres undefined) | inactive | 
COc1ccc(-c2nc(CCNC(=O)c3ccc(Br)o3)cs2)cc1 | 8.28 µM (active) | 
Cc1ccc(-c2noc(CNC(=O)c3ccoc3C)n2)cc1 | inactive | 
O=C(CSc1nc2ccccc2[nH]1)Nc1nc(-c2ccccc2)c(-c2ccccc2)o1 | 13.1 µM (active) | 
O=C(COc1ccccc1O)NC1CCCC1 | inactive | 
O=C(CN(c1ccc2c(c1)OCCO2)S(=O)(=O)c1ccccc1)Nc1ccc2c(c1)OCO2 | inactive | 
CCC(C)Sc1nc2c(cnn2-c2ccc(F)cc2)c(=O)[nH]1 (centres undefined) | inactive | 
O=C(Cn1nc([N+](=O)[O-])nc1Br)NC1CCCCC1 | inactive | 
CC(C)Cc1nnc(NC(=O)CN2C(=O)NC3(CCCCC3)C2=O)s1 | inactive | 
Cc1sc2nc(SCC(N)=O)n(C)c(=O)c2c1C | inactive | 
CCn1c(SCC(=O)Nc2sc(C)c(C)c2C#N)nnc1C1CC1 | inactive | 
CCc1c(C)sc(NC(=O)/C=C/c2ccc3c(c2)OCO3)c1C(=O)OC | inactive | 
CC(NS(=O)(=O)c1ccc(Br)cc1)C(=O)NCC1CCCO1 (centres undefined) | inactive | 

Source: PubChem BioAssay AID504834 (National Center for Advancing Translational Sciences (NCATS), 2011)
